About 83,000 compounds went through this panel and 20% of them were active in at least one assay; those are over-represented in the sample as a whole.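 Single-dose data. Exposure time 48 hours. Values below 10 considered active.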 Unmarked numbers belong to inactive results. Activity calls are given as the source filed them.
How the values were obtained:
Test in all cases: NCI-60 one-dose screen, 48 h (100 = growth as untreated, 0 = no growth, -100 = all killed)
Details in all cases: 10 µM unless noted
SR leukemia = tested on: SR leukemia
RPMI-8226 leukemia = tested on: RPMI-8226 leukemia
OVCAR-8 ovarian = tested on: OVCAR-8 ovarian
OVCAR-5 ovarian = tested on: OVCAR-5 ovarian
OVCAR-4 ovarian = tested on: OVCAR-4 ovarian
SK-OV-3 ovarian = tested on: SK-OV-3 ovarian
IGROV1 ovarian = tested on: IGROV1 ovarian
OVCAR-3 ovarian = tested on: OVCAR-3 ovarian
HS 578T breast = tested on: HS 578T breast
NCI/ADR-RES ovarian = tested on: NCI/ADR-RES ovarian

| Compound | growth (SR leukemia) | growth (RPMI-8226 leukemia) | growth (OVCAR-8 ovarian) | growth (OVCAR-5 ovarian) | growth (OVCAR-4 ovarian) | growth (SK-OV-3 ovarian) | growth (IGROV1 ovarian) | growth (OVCAR-3 ovarian) | growth (HS 578T breast) | growth (NCI/ADR-RES ovarian) |
| --- | --- | --- | --- | --- | --- | --- | --- | --- | --- | --- |
| COc1ccc2nc(N=Nc3c(O)ccc4ccccc34)sc2c1 | 16.6% | 38.1% | 24.3% | 55.3% | 28.3% | 38.2% | 22.4% | 34.9% | 83% | 9.35% (active) |
| Cc1cccc(C)c1-c1cc(Cc2ccc(Cl)cc2)c(=O)[nH]n1 | 4.66% (active) | 52.2% | 97.1% | 96.5% | 97.6% | 103% | 77.6% |  | 94% | 96.1% |
| COc1ccccc1-c1c(-c2ccc(Cl)cc2)c2cc3c(cc2[nH]c1=O)OCCO3 | 45.8% | -57.2% (active) | 68.5% | 91.1% | 68.5% | 101% | 77% | 64.5% |  | 72.3% |
| NC(=O)CN1CCN(c2ccccc2Cl)CC1 | 99.5% | 108% | 122% | 99.9% | 124% | 103% | 108% | 116% | 102% | 108% |
| O=C(CSc1nc2sc3c(c2c(=O)n1Cc1ccccc1)CCCC3)N1CCN(c2ccccc2)CC1 | 101% | 94.1% | 97.9% | 102% | 96.1% | 92.1% | 103% |  | 101% | 94.8% |
| Cc1c2c(cc[n+]1Cc1ccccc1)c1ccc(OCc3ccccc3)cc1n2Cc1ccccc1 | -52.5% (active) | -21.6% (active) | -70.9% (active) | 13.5% | -3.79% (active) | 7.67% (active) | -65.1% (active) | -97.1% (active) | -35.9% (active) | 65% |
| COc1ccc2c(c1)OC1=C(C(=O)OC1)C2c1cc(OC)c(OC)c(OC)c1 (configuration not stated) | 15.3% | 11.5% | 21.1% | 32.7% | 56.3% | 13% | 49% | -55.9% (active) |  | 1.95% (active) |
| CN1CCN(C(=O)OCc2nc3c(N4CCOCC4)nc(-c4ccccc4)nc3n2C)CC1 | 2.5% (active) | -28.7% (active) | 4.37% (active) | -86.1% (active) | -86.4% (active) | 61.5% | -96.3% (active) | -81.9% (active) | -22% (active) | -16.2% (active) |
| CC[N+](CC)(CCCC(C)[N+]1(Cc2ccccc2)C(C)=CC=C1C)Cc1ccccc1 (configuration not stated) | 90.1% | 33.6% | 101% | 88.1% | 62.1% | 101% | 62.4% | 64% |  | 97.7% |
| COc1ccc(Nc2nc(N)nc3c2CCc2occc2-3)cc1 | 85.8% | 101% | 102% | 106% | 96.9% | 97.8% | 102% |  | 105% | 96.2% |
| CC(C)C1C2=C(NCCN1C(=O)Cc1ccccc1)C(C)(C)N(Cc1ccccc1)C2=O (configuration not stated) | 106% | 102% | 100% | 102% | 104% | 93.5% | 98.8% |  | 103% | 99% |
| NC(=O)C1(N2CCCCC2)CCN(CCCC(=O)c2ccc(F)cc2)CC1 | 11.4% | 29.5% | 51.1% | 72.7% | 59.8% | 30.8% | 62.6% |  | -2.41% (active) | 100% |
| Cc1ccc2[nH]c(=S)n(-c3ccc(S(=O)(=O)Nc4ccc(Cl)nn4)cc3)c(=O)c2c1 | 94.2% | 103% | 97.7% | 103% | 110% | 108% | 105% |  | 94.4% | 103% |
| NC(=O)c1cccc(-c2cc(C(N)=O)ccc2Cl)c1 | 2.33% (active) | 14.3% | 28.9% | 51.3% | 58.6% | 88.9% | 49.3% |  | 5.29% (active) | 19% |
| c1ccc(-c2nn(-c3ccccc3)[n+](-c3ccccc3-c3ccccc3)n2)cc1 | 8.06% (active) | 15.3% | -32.8% (active) | 37.1% | 22.3% | 36.5% | 30.9% |  | 9.51% (active) | 93.1% |
| CCSc1ccc2c(c1)N(CCCN1CCN(C)CC1)c1ccccc1S2 | -15% (active) | 32.1% | 76.3% | 70% | 61.2% | 78.7% |  | 58.2% | 61.4% | 60.8% |
| Fc1ccc(-n2cc(COc3ncnc4sc5c(c34)CCCC5)nn2)cc1Cl | 93.5% | 96% | 96.7% | 96.6% | 99.7% | 103% | 91.9% |  | 104% | 95.1% |
| Fc1ccc(C2CC(c3cccc(Nc4ccncc4)c3)=NN2c2ccccc2)cc1 (configuration not stated) | 2.49% (active) | 1.2% (active) | 55.1% | 85.3% | 51.9% | 70.8% | 44% |  | 73.1% | 73% |
| COc1ccc(C(O)c2cc3c(N)c(C(=O)Nc4cccc(Br)c4C)sc3nc2C)cc1 (configuration not stated) | 1.86% (active) | 7.3% (active) | 17.4% | 39.6% | 47.4% | 30.8% | 24.8% |  | 21.8% | 14.1% |
| COc1cc(C2CC(c3cccc(Nc4ccncc4)c3)=NN2c2ccc(Cl)cc2)cc(OC)c1OC (configuration not stated) | 2.48% (active) | -18.7% (active) | -26.5% (active) | 72.1% | 6.52% (active) | 64.5% | 4.16% (active) |  | 27.8% | 42.7% |
| O=C(NCCN1CCOCC1)OCc1nc2nc(Cl)nc(N3CCOCC3)c2[nH]1 | -0.969% (active) | 8.39% (active) | 7.4% (active) | 93.3% | 45.7% |  | 17.6% | -2.86% (active) | 14.3% | 6.61% (active) |
| CCCCCCOc1ccc(C(=N)N(CCCC)CCCC)c2ccccc12 | -46.9% (active) | -41.2% (active) | -74.6% (active) | -93.8% (active) | -96.4% (active) | -96.4% (active) |  | -94.2% (active) | -13.9% (active) | -95.3% (active) |
| Cc1ccc(C(c2c(O)c3cc(Br)ccc3[nH]c2=O)c2c(O)c3cc(Br)ccc3[nH]c2=O)cc1 | 97.3% | 73.2% | 96% | 104% | 81.7% |  | 89.6% | 86.7% | 82.4% | 101% |
| CC(C)(C)CC(C)(C)Nc1c(-c2ccc(C(F)(F)F)cc2)nc2cnccn12 | 59.8% | 62.9% | 89.2% | 102% | 79.4% | 82.7% | 67.4% |  | 102% | 81.9% |
| O=C(N/N=C/c1cccnc1)c1ccccc1Nc1cccc(C(F)(F)F)c1 | -15.3% (active) | 71.1% | 83.1% | 96.4% | 70.3% |  | 91.4% | 75.4% | 100% | 79% |
| N#Cc1ccc(-c2ccc3c(c2)NC(=O)/C3=C\c2ccc[nH]2)cc1 | 22.2% | 101% | 101% | 43.2% | 43.3% |  | 66.2% | 88.8% | 103% | 100% |
| C=C(C)[C@H]1CC/C(C)=C/CC[C@]2(C)O[C@H]2CC/C(COC(=O)[C@@H](OC(C)=O)[C@H](NC(=O)c2ccccc2)c2ccccc2)=C\[C@@H]1O | 51.2% | 54.8% | 93.9% | 106% | 85.7% | 94.1% |  | 104% | 91% | 88.1% |

— PubChem BioAssay (NCI)
